Only some compounds are listed: those with a hit (about 9% of all), similar ones and a draw of the others.
PLK1 PBD block: qHTS for Inhibitors of PLK1-PDB (polo-like kinase 1 - polo-box domain): Primary Screen. Serine/threonine-protein kinase PLK1 (Homo sapiens), P53350. Plk1 PBD binding of FITC phosphopeptide, fluorescence polarization. Potency, µM, most hits filed as inhibitors. 2.8% of 360,000 active. AID 720504, 2013; further: series mostly up to about 57 µM; nearly all actives have a fitted effect of over 65% in size
Target sequence (P53350 whole entry, looked up, the tested form may be a part): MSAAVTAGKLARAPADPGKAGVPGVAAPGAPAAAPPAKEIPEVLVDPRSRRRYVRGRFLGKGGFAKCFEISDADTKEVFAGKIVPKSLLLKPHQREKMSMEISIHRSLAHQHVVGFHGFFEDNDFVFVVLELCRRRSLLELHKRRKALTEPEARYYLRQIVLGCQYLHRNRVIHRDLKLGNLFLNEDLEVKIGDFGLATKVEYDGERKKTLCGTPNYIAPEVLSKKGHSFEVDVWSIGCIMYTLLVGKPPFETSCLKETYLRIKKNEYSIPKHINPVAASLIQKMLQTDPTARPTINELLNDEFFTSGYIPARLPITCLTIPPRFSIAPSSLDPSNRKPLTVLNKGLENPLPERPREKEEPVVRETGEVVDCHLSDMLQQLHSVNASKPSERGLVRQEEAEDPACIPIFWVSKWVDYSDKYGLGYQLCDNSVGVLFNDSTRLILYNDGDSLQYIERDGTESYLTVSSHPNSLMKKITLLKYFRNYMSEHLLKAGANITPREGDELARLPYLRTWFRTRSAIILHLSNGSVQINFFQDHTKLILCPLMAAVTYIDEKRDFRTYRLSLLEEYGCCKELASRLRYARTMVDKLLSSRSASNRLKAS
BAZ2B inh: qHTS Assay for Inhibitors of BAZ2B | Bromodomain adjacent to zinc finger domain protein 2B (Homo sapiens), Q9UIF8 | AlphaScreen BAZ2B-H3K14Ac peptide displacement | Potency, µM (titrated, usually from 114 µM), actives largely listed as inhibitors | 4.4% of 360,000 active | AID 504333, 2011; further: nearly all actives have a fitted effect of over 60% in size
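AlphaScreen displacement: compounds (up to 110uM) incubated 30 min at room temperature with a preformed 50 nM BAZ2B/50 nM biotinylated H3K14Ac peptide complex in PBS pH 7.4 with Tween-20. Donor and acceptor beads at 10 ug/mL final added, 20 min light-protected before reading.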
JMJD2A Tudor: qHTS Assay for Inhibitors of JMJD2A-Tudor Domain | Lysine-specific demethylase 4A (Homo sapiens), O75164 | AlphaScreen JMJD2A-Tudor / H3K4me3 peptide binding | Potency, µM (highest dose often 114 µM), actives largely listed as inhibitors | 4.4% of 390,000 active; further: nearly all actives have a fitted effect of over 50% in size
HP1b binding inh: HTS for Inhibitors of HP1-beta Chromodomain Interactions with Methylated Histone Tails. Chromobox protein homolog 1 (Homo sapiens), P83916. AlphaScreen HP1-beta / biotin-H3K9me3 peptide binding. Potency, µM (titrated, usually from 114 µM), most hits filed as inhibitors. 0.56% of 390,000 active; further: nearly all actives have a fitted effect of over 70% in size
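HP1-beta protein (50 nM final) preincubated 30 min at room temperature with biotinylated H3(1-18)K9me3 peptide (50 nM) in PBS pH 7.4, 0.01% Tween-20, then compound added for 30 min. AlphaScreen streptavidin donor/nickel chelate acceptor beads (10 ug/mL final), 30 min dark, luminescence read.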
G9a inh: qHTS Assay for Inhibitors of Histone Lysine Methyltransferase G9a; Potency, µM (highest dose often 102 µM), most hits filed as inhibitors; 8.8% of 350,000 active; Histone-lysine N-methyltransferase EHMT2 (Homo sapiens), Q96KQ7; G9a H3K9 monomethylation, AlphaScreen, 2 h; further: nearly all actives have a fitted effect of over 75% in size
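Readings reflect AlphaScreen signal from monomethyl-H3K9 antibody detection. HMT at 20 nM; substrate b-H3K9 500 nM; cofactor SAM 20 uM; 2 h RT reaction; compounds tested as titrations in qHTS with 15 min preincubation.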
ALOX12 inh: Primary qHTS assay for inhibitors of human arachidonate 12S-lipoxygenase (ALOX12): Round 2; Polyunsaturated fatty acid lipoxygenase ALOX12 (Homo sapiens), P18054; purified 12hLO, xylenol orange hydroperoxide absorbance; Potency, µM (highest dose often 108 µM), hits mostly inhibitors; 1.1% of 580,000 active
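Purified human 12hLO (150 nM final) in 25 mM Hepes, 0.01% Triton X-100, pH 7.0 was preincubated 15 min at room temperature with compound. Then 40 uM arachidonic acid was added, 30 min. Hydroperoxide was read by Fe-XO absorbance ratio 573/405 nm.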
A number is an active result; n = inactive; u = inconclusive; x = no result shown; [ ] = another dose, or the depositor's remark. The call rests on the fitted dose curve; in most records, active means well fitted curve in the direction sought with a large enough effect; inconclusive means small, poorly fitted or top-dose-only effect, or another doubt; inactive means no such curve, though single readings can be large; an effect the other way counts as inactive or inconclusive.

SMILES	PLK1 PBD block	BAZ2B inh	JMJD2A Tudor	HP1b binding inh	G9a inh	ALOX12 inh
COc1cccc(/C(C#N)=C/c2c(-c3ccc(Cl)cc3)nc3c(C)cccn23)c1	n	u	u	u	10µM	n
CCOC(=O)c1c(C)[nH]c(O)c1C=Nc1ccccc1	n	50.1µM	u	n	n	n
c1ccc(OCCN2CCOCC2)cc1	n	35µM	20µM	u	n[2.33 µM]	n
CCOc1cc(C(=O)NCC(c2ccc(N(C)C)cc2)N2CCOCC2)cc(OCC)c1OCC (configuration not stated)	x	n	n	n	n[12.7 µM]	n
O=C(CN1CCCC1c1cccs1)Nc1cc(S(=O)(=O)N2CCCC2)ccc1Cl (configuration not stated)	n	x	n	n	x	u
O=C(NN1S(=O)(=O)c2ccccc2S1(=O)=O)c1ccc(Br)cc1	n	50µM	n	n	u	n
COC(=O)c1cc2sc(Cl)cc2n1Cc1cc(C)ccc1C	x	n	n	n	n	n
COc1cc(/C=N/NC(=O)C2C3CCCCC32C)cc(Br)c1O (configuration not stated)	n	n	u	n	u	u
c1ccc(Sc2ccccn2)cc1	n	x	n	n	x	u
CCN(Cc1noc(CC(C)C)n1)C(=O)c1cnc(-c2ccccn2)[nH]c1=O	x	x	x	x	x	n
Cc1ncc(S(=O)(=O)c2ccccc2)c(-c2ccccc2)n1	n	n	n	n	u	n
c1ccc(CN2CCNc3cnc(Nc4ccncn4)cc3C2)cc1	x	x	x	x	x	n
CC(C)c1ccccc1-n1cc[nH]c1=S	n	u	22.4µM	n	3.98µM	u
O=C1/C(=C/c2ccco2)CCc2ccccc21	n	40µM	n	u	10µM	u
CC(=O)c1ccc(Nc2ccc(-c3ccccc3C)nn2)cc1	u	79µM	n	n	x	u
CCN(CC)C(=O)C1CCN(CC2CC=CCC2)CC1 (configuration not stated)	n	56µM	6.3µM	n	13µM	n
Cc1nc2ccc(S(=O)(=O)Nc3cc(-c4nc5cccnc5s4)ccc3C)cc2s1	n	n	n	n	50.1µM	n
COc1ccc(-c2ccc(SCC(=O)c3cccs3)nn2)cc1	n	n	n	n	n[12.7 µM]	n
C#CCC(NC(=O)c1ccc(C(F)(F)F)cc1)C(=O)NCCC (configuration not stated)	n	n	n	n	n[0.501 µM]	n
O=c1[nH]c2ccc(NC(=S)Nc3ccccc3Cl)cc2[nH]1	n	n	n	n	14µM	u
CN1CCC(=C2c3ccccc3C(O)c3ccccc32)CC1 (configuration not stated)	n	n	n	n	u	n
COc1ccc(C(=O)Nc2ccc(N3CCOCC3)cc2)cc1S(=O)(=O)N1CCCC1	n	n	n	n	50µM	n
c1cncc(COc2cc3c(cn2)NCCN(Cc2ccsc2)C3)c1	x	x	x	x	x	n
CCn1c(C)c(C)c2cc(C(=O)NCCCN3CCCC3)ccc21	n	n	50.1µM	n	56.2µM	n
CCc1ccc(Nc2n[n+](-c3ccccc3)c(-c3ccc(C(=O)O)cc3)s2)cc1	n	35µM	79µM	n	32µM	u
